# Compounds without any hit were thinned out: in the full panel of roughly 83,000, 20% have a hit.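 96-well plates, one dose, 48 hours. Percent growth reported; active if below 10.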 Activity calls are given as the source filed them.
# Test system: RPMI-8226 leukemia
# Assay: NCI-60 one-dose screen, 48 h (100 = growth as untreated, 0 = no growth, -100 = all killed)
# Conditions: 10 µM unless noted
row,SMILES,growth
1,CCCc1cc(O)c2c3c(c(=O)oc2c1)CN(C)CC3,28.4% (inactive)
2,Nc1c(F)cc(-c2nc3cc(F)ccc3[se]2)cc1F,48.8% (inactive)
3,Clc1ccc(COC(Cn2ccnc2)c2ccc(Cl)cc2Cl)cc1 (stereo not drawn),39.7% (inactive)
4,Fc1ccc2c(c1)c(-c1nc(-c3c[nH]c4ncccc34)cs1)cn2CCCCN1CCCCC1,-49.6% (active)
5,COc1ccc2nc(NC(=O)COc3cc(/C=C\c4cc(OC)c(OC)c(OC)c4)ccc3OC)sc2c1,20.9% (inactive)
6,Oc1c(CCl)cc(Cl)cc1CCl,106% (inactive)
7,COc1cc([C@@H]2c3cc4c(cc3[C@H](OC(C)=O)[C@H]3COC(=O)[C@H]23)OCO4)cc(OC)c1OC,23.4% (inactive)
8,COc1cc(NC(C)CCCNC2CN3CCC2CC3)c2ncccc2c1 (stereo not drawn),72.9% (inactive)
9,COC(=O)[C@@H](C)C[C@H](Cc1ccccc1)NC(=O)c1csc([C@@H](C[C@H](C(C)C)N(C)C(=O)[C@@H](NC(=O)C23CC(NC(C)=O)(C2)C3)C2CC2)OC(C)=O)n1,12% (inactive)
10,COc1cc(/C=C\c2cc(OC)c(OC)c(OC)c2)cc(N/C=C\C(=O)c2cc(OC)c(OC)c(OC)c2)c1OC,22.8% (inactive)
11,c1ccc(COc2ccc3[nH]cc(CCN(Cc4ccccc4)Cc4ccccc4)c3c2)cc1,74.9% (inactive)
12,Clc1ccc(CSC(Cn2ccnc2)c2ccc(Cl)cc2Cl)cc1 (stereo not drawn),29.8% (inactive)
13,C=CC[n+]1ccc(-c2cc[n+](CC=C)cc2)cc1,79.9% (inactive)
14,CCC1CC(O)c2c(O)c3c(c(O)c2C1O)C(=O)c1cccc(O)c1C3=O (stereo not drawn) (tested in a mixture with another compound),-35.8% (active)
15,ClC1=C(Cl)C(Cl)(C2(Cl)C(Cl)=C(Cl)C(Cl)=C2Cl)C(Cl)=C1Cl,-37.8% (active)
16,O=c1[nH]cc(N(CCCl)CCCl)c(=O)[nH]1,77.8% (inactive)
17,Cn1cc(C=O)c2nccnc21,103% (inactive)
18,CN1CC(=O)N(O)C1(C)c1cccnc1 (stereo not drawn),105% (inactive)
19,COC(=O)[C@@H](C)C[C@H](Cc1ccccc1)NC(=O)c1csc([C@@H](C[C@H](C(C)C)N(C)C(=O)[C@@H](NC(=O)[C@H]2CCCCN2C)c2ccc(F)cc2)OC(C)=O)n1,17.9% (inactive)
20,C[C@@H]1O[C@@H](O[C@H]2C[C@@H](O)[C@]3(CO)C4C(CC[C@]3(O)C2)[C@@]2(O)CC[C@H](C3=CC(=O)OC3)[C@@]2(C)C[C@H]4O)[C@H](O)[C@H](O)[C@H]1O (stereo partly drawn),17.8% (inactive)
21,CC[C@H](C)[C@H](NC(=O)C12CC(NC(C)=O)(C1)C2)C(=O)N(C)[C@H](C[C@@H](OC(C)=O)c1nc(C(=O)N[C@@H](Cc2ccccc2)C[C@H](C)C(=O)OC)cs1)C(C)C,6.56% (active)
22,CC(=O)/C=C/c1ccc2c(c1)OCO2,91.5% (inactive)
23,C[CH2][Sn]([Cl])([Cl])[CH2]C.Oc1ccccc1C=NCCN=Cc1ccccc1O,91.9% (inactive)
24,CN1CCCCC1C(C)(O)c1ccccc1 (stereo not drawn),114% (inactive)
25,COc1ccc2c(c1)c(C1(O)CC(CSC#N)OC1=O)cn2C(=O)c1ccc(Cl)cc1 (stereo not drawn),91.9% (inactive)

# Test system: OVCAR-8 ovarian
# Assay: as above
# Conditions: 10 µM unless noted
row,SMILES,growth
1,CC(C)(C)C(=O)OCOP(=O)(NCc1ccccc1)C1CCCN(O)C1=O (stereo not drawn),14.2% (inactive)
2,CCCc1cc(O)c2c3c(c(=O)oc2c1)CN(C)CC3,32.3% (inactive)
3,Nc1c(F)cc(-c2nc3cc(F)ccc3[se]2)cc1F,95.5% (inactive)
4,Clc1ccc(COC(Cn2ccnc2)c2ccc(Cl)cc2Cl)cc1 (stereo not drawn),51.8% (inactive)
5,Fc1ccc2c(c1)c(-c1nc(-c3c[nH]c4ncccc34)cs1)cn2CCCCN1CCCCC1,-82.9% (active)
6,COc1ccc2nc(NC(=O)COc3cc(/C=C\c4cc(OC)c(OC)c(OC)c4)ccc3OC)sc2c1,24% (inactive)
7,Oc1c(CCl)cc(Cl)cc1CCl,112% (inactive)
8,COc1cc([C@@H]2c3cc4c(cc3[C@H](OC(C)=O)[C@H]3COC(=O)[C@H]23)OCO4)cc(OC)c1OC,21.1% (inactive)
9,CCOC(=S)S[C@H]1C[C@@H]2[C@H](CC[C@]3(C)C(=O)CC[C@@H]23)[C@@]2(C)CCC(=O)C=C12,100% (inactive)
10,CC1(C)N=C(N)N=C(N)N1c1ccc(CCC(=O)Nc2ccc(S(=O)(=O)F)cc2)c(Cl)c1,-11.8% (active)
11,Cc1c2cc(Cl)c3ccccc3c2c[n+]2ccccc12,-1.69% (active)
12,COc1cc(NC(C)CCCNC2CN3CCC2CC3)c2ncccc2c1 (stereo not drawn),75.9% (inactive)
13,COC(=O)[C@@H](C)C[C@H](Cc1ccccc1)NC(=O)c1csc([C@@H](C[C@H](C(C)C)N(C)C(=O)[C@@H](NC(=O)C23CC(NC(C)=O)(C2)C3)C2CC2)OC(C)=O)n1,69.1% (inactive)
14,CC12CCC3C(CCC4=CC(=O)CCC43CF)C1CCC2=O (stereo not drawn),94.3% (inactive)
15,O=C1OCC2=C1C(c1ccccc1)c1cc3c(cc1N2)OCO3 (stereo not drawn),5.45% (active)
16,COc1cc(/C=C\c2cc(OC)c(OC)c(OC)c2)cc(N/C=C\C(=O)c2cc(OC)c(OC)c(OC)c2)c1OC,41.2% (inactive)
17,Cc1ccc(S(=O)(=O)C(Cl)(Cl)Cl)cc1,96.2% (inactive)

row,SMILES,growth
1,c1ccc(COc2ccc3[nH]cc(CCN(Cc4ccccc4)Cc4ccccc4)c3c2)cc1,98.1% (inactive)
2,CCOC(=O)c1c(C)n(Cc2ccccc2)c2cc(CN(C)C)c(O)cc12,80.7% (inactive)
3,Clc1ccc(CSC(Cn2ccnc2)c2ccc(Cl)cc2Cl)cc1 (stereo not drawn),14.3% (inactive)
4,CCCCCCCCCCCCCCCCCCOc1ccccc1COP(=O)(O)OOCC[N+](C)(C)C,-30.5% (active)
5,CC12CCC3C(C=CC4=C(N)C(=O)CCC43C)C1CCC2=O (stereo not drawn),44% (inactive)
6,CNC(=O)Oc1ccc(N(C)C)cc1C(C)C,105% (inactive)
7,C=CC[n+]1ccc(-c2cc[n+](CC=C)cc2)cc1,61.3% (inactive)
8,ClC1=C(Cl)C(Cl)(C2(Cl)C(Cl)=C(Cl)C(Cl)=C2Cl)C(Cl)=C1Cl,0.392% (active)
9,Cn1cc(C=O)c2nccnc21,104% (inactive)
10,CN1CC(=O)N(O)C1(C)c1cccnc1 (stereo not drawn),99.3% (inactive)
11,CC1=C([Te]c2ccc(O)cc2)C(=O)c2ccccc2C1=O,13.6% (inactive)
12,COC(=O)[C@@H](C)C[C@H](Cc1ccccc1)NC(=O)c1csc([C@@H](C[C@H](C(C)C)N(C)C(=O)[C@@H](NC(=O)[C@H]2CCCCN2C)c2ccc(F)cc2)OC(C)=O)n1,26.8% (inactive)
13,C[C@@H]1O[C@@H](O[C@H]2C[C@@H](O)[C@]3(CO)C4C(CC[C@]3(O)C2)[C@@]2(O)CC[C@H](C3=CC(=O)OC3)[C@@]2(C)C[C@H]4O)[C@H](O)[C@H](O)[C@H]1O (stereo partly drawn),-81% (active)
14,CC[C@H](C)[C@H](NC(=O)C12CC(NC(C)=O)(C1)C2)C(=O)N(C)[C@H](C[C@@H](OC(C)=O)c1nc(C(=O)N[C@@H](Cc2ccccc2)C[C@H](C)C(=O)OC)cs1)C(C)C,17.2% (inactive)
15,C[CH2][Sn]([Cl])([Cl])[CH2]C.Oc1ccccc1C=NCCN=Cc1ccccc1O,100% (inactive)
16,COc1ccc2c(c1)c(C1(O)CC(CSC#N)OC1=O)cn2C(=O)c1ccc(Cl)cc1 (stereo not drawn),98.8% (inactive)

# — PubChem BioAssay (NCI)
